Many of the other results were omitted from the sample, so hits are more common in it than they were.
Dicer processing = inhibitors of human Dicer processing of pre-microRNA. Q9UPY3. cat-ELCCA pre-miR-21 Dicer processing, chemiluminescence; active compounds read high. z-score at 25 µM. 6% of 47,000 active. AID 1347074; in the data active means z-score above about 3, passing the limit was not always enough;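 further: plate controls were vehicle for no effect and no enzyme for full effect; higher signal means more uncleaved substrate so more Dicer inhibition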
An asterisk follows results filed as active.

SMILES	Dicer processing
COc1ccc(C2Nc3cccc4cccc(c34)N2)cc1Br	4.9*
Cc1ccc(N2C(=O)C3ON(c4ccccc4)C(c4cccnc4)C3C2=O)cc1 (configuration not stated)	-0.52
Cc1ccc(-c2nnc(Nc3cccc(O)c3)c3ccccc23)cc1S(=O)(=O)N(C)C	0.46
N#CC1=C(O)c2ccccc2N(S(=O)(=O)c2ccc(Cl)cc2)CC1	-0.16
CCc1cc2c(=O)c(-c3nc4ccccc4[nH]3)c(C)oc2cc1OC(C)=O	1.2
CC(C)c1ccc(N2CC(C(=O)O)CC2=O)cc1 (configuration not stated)	7.6
O=C(CSc1nc2ccccc2nc1N1CCCC1)N1CCCC1	0
CCOC(=O)CNC(=O)c1ccc([N+](=O)[O-])o1	2.6
Cc1cc(C)cc(NC(=O)Nc2cc(C(C)(C)C)nn2C)c1	-1.1
COc1cc(/C=N/NC(=S)N/N=C/c2ccc(O)c(OC)c2)ccc1O	3.9*
CCCCc1cc(C)c2nc(-c3ccc(OC)c(OC)c3)cc(C(=O)O)c2c1	-6.4
O=C(NCc1ccco1)c1nn2c(c1Cl)NC(c1ccc(F)cc1)CC2C(F)(F)F (configuration not stated)	4.9*
CC(=NCc1cccc(CN=C(C)c2ccccc2O)c1)c1ccccc1O	1.9
CCOC(=O)c1c(C)oc2ccc(NS(=O)(=O)c3cccs3)cc12	-0.75
O=C(CSc1nnc2scc(-c3ccccc3)n12)Nc1nsc(-c2ccccc2)n1	0.12
FC(F)(F)c1cccnc1SCc1ccc(Cl)cc1	-1.6
CN1CCN(C(c2ccccc2)c2ccccc2)CC1	0.13
O=C(NC(=O)c1ccc(Cl)cc1)Oc1ccccc1	0.83
O=C(C1=C(O)C(=O)N(CCCn2ccnc2)C1c1cccnc1)c1cc2ccccc2o1 (configuration not stated)	-0.82
CCOC(=O)c1cnc(O/N=C(\N)c2ccc(C(C)(C)C)cc2)nc1C(F)(F)F	-0.39
CCOC(=O)c1cc(CC)sc1NC(=S)Nc1cccc(Cl)c1	7.1*
COc1ccc(C(=O)CC(Sc2ccccc2)c2ccc(C(C)C)cc2)cc1 (configuration not stated)	0.26
CC(Cc1c[nH]c2ccccc12)N1C(=O)CCC1=O (configuration not stated)	-2.5
O=S(=O)(CCSc1ncccn1)c1ccc(F)cc1	3*
Cc1ccc(-c2nnc(SCCC(=O)O)o2)cc1	-1.4
SMILES	Dicer processing
S=C(Nc1ccccc1Cl)N1CCc2ccccc2C1	-0.33
O=C(O)c1cccnc1	1.2
Cc1noc(/C=C/c2ccc(OCc3ccsc3C#N)cc2)c1[N+](=O)[O-]	-3.1
CCOC(=O)CSc1sc(C(=O)OCC)c2c1C(=O)CCC2	-0.92
CCOC(=O)N1CCN(S(C)(=O)=O)CC1	3.5*
O=C(c1ccncc1)N(c1ccc2oc(=O)sc2c1)S(=O)(=O)c1ccc(Br)cc1	2.1
Clc1ccc2c(c1)C1C=CCC1C(c1ccccc1)N2 (configuration not stated)	23
CCOc1ccc(/C(O)=C2\C(=O)C(=O)N(c3nccs3)C2c2ccc(O)c(OC)c2)cc1 (configuration not stated)	0.59
CC(=O)Nc1cccc(-n2nnc(SCc3ccccc3)n2)c1	1.1
Cc1ccc(S(=O)(=O)NC(=O)Nc2ncccc2OCc2ccc(Cl)c(Cl)c2)cc1	-1.8
COc1cccc(CCCCCN(C)C(N)=O)c1	1.9
CC1=C(C(=O)OCCOC(C)C)C(c2ccc(O)cc2)C2=C(CC(C)(C)CC2=O)N1 (configuration not stated)	1.7
Cc1nc2ccccc2c2c1C(=O)N(c1cccc(C(=O)OCC(=O)C(C)(C)C)c1)C2=O	-1.5
CCCCSC1=C(C#N)C(=O)NC(CC(C)C)S1 (configuration not stated)	2.9
CN(C)S(=O)(=O)c1ccc2c(c1)oc(=O)c1cc(S(=O)(=O)N(C)C)ccc12	-0.56
O=C(Nc1cc(C(F)(F)F)ccc1NCCc1ccccc1)c1sc2ccccc2c1Cl	-1.3
CNC(=S)Nc1ccc(Cl)c(Cl)c1	-0.91
O=C1c2ccccc2S(=O)(=O)N1CCCCN1C(=O)c2ccccc2S1(=O)=O	-1
COc1cc(C(=O)NS(=O)(=O)c2ccccc2C)ccc1Cc1cn(C)c2ccc(NC(=O)OC3CCCC3)cc12	4.3*
COc1ccc2c(c1)c(C(=O)CNc1nccs1)c(C)n2C	6.6
O=C(O)c1ccc2nc(-c3ccc(O)cc3)sc2c1	4.5*
Cc1nn(C)cc1CN(C)C(=O)c1cc2n(n1)C(C(F)(F)F)CC(c1ccc3c(c1)OCO3)N2 (configuration not stated)	-1.2
Cc1ccc(CNc2ccc(N3CCOCC3)cc2)s1	4*
Cc1ccc(-n2nnnc2-c2cnc3ccccc3c2N)cc1	1.3
COC(=O)c1ccc(S(=O)(=O)N2CCC(O)CC2)n1C	1.4
SMILES	Dicer processing
CC1(C)CC(=O)C(C(C2=C(O)CC(C)(C)CC2=O)c2cc(Br)ccc2O)C(=O)C1 (configuration not stated)	-0.06
O=C(O)C1c2ccccc2C(=O)N(C2CCCCC2)C12CCCCC2 (configuration not stated)	1.3
CCO/C=C1\C(=O)N(c2ccccc2)C(=O)c2cc(OC)ccc21	3.3*
CCCCOC(=O)c1c(C)oc2ccc(NS(=O)(=O)c3cccs3)cc12	1.4
N#CC(=Nc1ccc(F)cc1F)C1=C(O)c2ccccc2C1=O	-3.2
CCNC(=O)N(C)c1nncnc1C(=O)NC	4.5*
CC(=O)Nc1ccc(-n2sc3c(c2=S)-c2ccccc2NC3(C)C)cc1	5.3*
COC(=O)CCC(=O)Nc1ccc(C)cc1	-0.19
COc1ccccc1C1C2=C(CC(C)(C)CC2=O)Nc2nc(-c3cccc(C)c3)nn21 (configuration not stated)	23
O=c1c(C(F)(F)F)cccn1Cc1cc(Cl)cc(Cl)c1	-0.77
O=C(Nc1cnn(Cc2ccccc2)c1)c1cnn2c(C(F)F)cc(-c3ccccc3)nc12	1.6
COc1ccc(C2Nc3ccc(C(=O)c4ccccc4)cc3NC3=C2C(=O)CCC3)c(OC)c1 (configuration not stated)	1.9
CC1(C)ONC(=O)N(c2ccccc2)C1=O	-0.7
C=CCOc1ccc(C2CC(=O)Nc3nc(N)[nH]c(=O)c32)cc1OC (configuration not stated)	1.4
COc1ccc(C(O)c2cccs2)cc1OC (configuration not stated)	-0.43
Oc1ccc(O)c(Sc2nnnn2-c2ccccc2)c1	3.2*
COc1ccc(Oc2nc3c(c(=O)n(Cc4ccc(Br)cc4)c(=O)n3C)n2C)cc1	4.1*
CC(=O)N/C(=C\c1ccc(C#N)cc1)C(=O)O	-0.63
O=C(O)c1cccc2cccc(S(=O)c3ccccc3CO)c12 (configuration not stated)	-0.98
O=C(Nc1cccnc1)c1cc2c(ccc3ccccc32)o1	-0.39
CCCc1cc(N2CCN(CCO)CC2)n2c(nc3ccccc32)c1C#N	1.4
NC(=O)Cn1c(SC2CCCCC2)nc2ccccc21	1.7
CCOc1ccc(/C(O)=C2/C(=O)C(=O)N(CCCOC)C23C(=O)N(C)c2ccccc23)cc1 (configuration not stated)	2.5
CS(=O)c1sc(C#N)c2c1C(=O)CCC2 (configuration not stated)	-1.7
COc1ccc(O)c(C2=NN3C(C2)c2ccccc2OC3c2cccnc2)c1 (configuration not stated)	-0.42
O=C(NC1=NCCS1)c1cc2ccccc2o1	3.6*
O=[N+]([O-])c1ccc(OCC2CC(c3ccc(Cl)cc3Cl)=NO2)cc1 (configuration not stated)	-0.4
O=c1c(-c2ccccc2)cnc2c(-c3ccccc3)c[nH]n12	-0.35
COc1nc2c(c(-c3ccc(C(F)(F)F)cc3)c1C#N)Cc1ccccc1-2	1.8
CCOC(=O)c1csc(Cc2c(Cl)sc3ccc(Cl)cc23)n1	0.9

Bioassay records as filed in PubChem.
